nsP2pro primary: Primary qHTS for inhibitors of NSP2Pro chikungunya virus (CHIKV); Potency, µM (top dose mostly 24.9 µM), inactives show at the highest dose activity change, negative = inhibition, most hits filed as inhibitors; FRET peptide cleavage, nsP2pro, fluorescence 1 h; Polyprotein P1234 (Chikungunya virus (strain S27-African prototype)), Q8JUX6; 1.1% of 31,000 active; note: nearly all actives have a fitted effect of over 60% in size
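Recombinant nsP2pro (150 nM) was preincubated with compound 15 min at room temperature in 10 mM Tris-HCl pH 8.0, 0.01% Tween 20. Peptide 2 FRET substrate (2.5 uM) was then added and fluorescence read after 1 h. Seven-point series, up to 25 uM.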
CHIKV nsP2 cell: Secondary cell base assay for inhibitors of NSP2Pro Chikungunya virus (CHIKV); shares compounds with nsP2pro primary; cell-based CHIKV nsP2 protease reporter assay; Potency, µM (titrated, usually from 51.1 µM), inactives show top-dose activity change, negative = inhibition, usual class: inhibitors; 10% of 450 active; AID 1964100, 2024; note: nearly all actives have a fitted effect of over 70% in size
CHIKV NSP2 FL: Selectivity profile for inhibitors of NSP2Pro chikungunya virus (CHIKV): Full length NSP2 enzyme counterscreen (CHIKV-NSP2) | shares compounds with nsP2pro primary | AID 1964101, 2024 | Full-length CHIKV NSP2 protease enzymatic counterscreen | 39% of 410 active | Potency, µM (series often up to 50.7 µM), for the others: top-dose activity change, negative = inhibition, usual class: inhibitors; note: nearly all actives have a fitted effect of over 65% in size
Furin counterscr: Selectivity profile for inhibitors of NSP2Pro chikungunya virus (CHIKV): Human furin counterscreen | Recombinant human furin enzymatic counterscreen, fluorogenic substrate | AID 1964102, 2024 | Potency, µM (series often up to 50.6 µM), inactives show at the highest dose activity change, negative = inhibition, usual class: inhibitors | 6% of 410 active | shares compounds with nsP2pro primary
Target sequence (P09958 whole entry, looked up): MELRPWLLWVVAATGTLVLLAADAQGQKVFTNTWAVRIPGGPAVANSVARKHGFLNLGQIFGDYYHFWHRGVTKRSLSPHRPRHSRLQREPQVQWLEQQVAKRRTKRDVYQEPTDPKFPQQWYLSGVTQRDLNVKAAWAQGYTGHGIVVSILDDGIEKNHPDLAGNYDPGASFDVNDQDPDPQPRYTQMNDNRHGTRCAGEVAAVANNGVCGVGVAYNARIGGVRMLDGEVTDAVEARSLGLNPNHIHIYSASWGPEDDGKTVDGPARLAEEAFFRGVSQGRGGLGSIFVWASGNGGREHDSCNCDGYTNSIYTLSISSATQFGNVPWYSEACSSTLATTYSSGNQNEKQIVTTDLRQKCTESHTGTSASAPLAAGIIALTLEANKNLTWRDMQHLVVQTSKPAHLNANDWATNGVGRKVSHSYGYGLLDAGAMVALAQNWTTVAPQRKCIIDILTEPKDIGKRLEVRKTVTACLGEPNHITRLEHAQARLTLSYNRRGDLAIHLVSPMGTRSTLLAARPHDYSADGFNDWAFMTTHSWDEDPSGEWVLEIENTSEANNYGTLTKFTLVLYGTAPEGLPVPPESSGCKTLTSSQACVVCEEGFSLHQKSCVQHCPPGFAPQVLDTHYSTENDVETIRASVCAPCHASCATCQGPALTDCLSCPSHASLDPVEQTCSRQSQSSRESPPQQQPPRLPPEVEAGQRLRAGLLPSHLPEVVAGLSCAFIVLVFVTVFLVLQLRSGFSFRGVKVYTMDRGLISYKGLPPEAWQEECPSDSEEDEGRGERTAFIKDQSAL
NS23 peptide cs: Selectivity profile for inhibitors of NSP2Pro chikungunya virus (CHIKV): Endogenous NS2/3 peptide Counterscreen | shares compounds with nsP2pro primary | Purified CHIKV nsP2 protease, endogenous NS2/3 peptide cleavage | Potency, µM (highest dose often 51 µM), for inactives: at the highest dose activity change, negative = inhibition, usual class: inhibitors | 34% of 410 active | AID 1964103, 2024; note: nearly all actives have a fitted effect of over 55% in size
Papain counter: Selectivity profile for inhibitors of NSP2Pro chikungunya virus (CHIKV): Papain Counterscreen. 5% of 410 active. AID 1964104, 2024. shares compounds with nsP2pro primary. purified papain protease activity, enzymatic inhibition. Potency, µM (highest dose often 51 µM), without a hit: at the top dose activity change, negative = inhibition, usual class: inhibitors
nsP2pro confirm: Confirmatory qHTS for inhibitors of NSP2Pro chikungunya virus (CHIKV) | Potency, µM (series often up to 25.5 µM), inactives show at the highest dose activity change, negative = inhibition, actives largely listed as inhibitors | shares compounds with nsP2pro primary | CHIKV nsP2 protease enzymatic activity, qHTS | 43% of 410 active; note: nearly all actives have a fitted effect of over 75% in size
HCV NS3 counter: Selectivity profile for inhibitors of NSP2Pro chikungunya virus (CHIKV): NS34A-HCV Counterscreen | Potency, µM (series often up to 50.9 µM), actives largely listed as inhibitors | 20% of 410 active | shares compounds with nsP2pro primary | HCV NS3/4A protease biochemical counterscreen; note: nearly all actives have a fitted effect of over 55% in size
* marks the source's active call; other numbers are inactive results; i = inactive; ? = inconclusive; [ ] = remark or other dose. The full list was thinned out, with hits kept by preference. Calls come from the whole dose curve. % is set by controls: 0 for no effect and ±100 for the full control effect; potency is the fitted concentration of half-maximal effect.

SMILES	nsP2pro primary	others
Cc1cc(C)cc(-n2ccn(CC(=O)Nc3ccccc3F)c(=O)c2=O)c1	4%
CC(=O)Oc1c(C)cc(OCC(O)CNC(C)C)c(C)c1C (centres undefined)	-12%[39.2 µM]
O=C1Nc2ccccc2CN(C/C=C/c2ccccc2)C12CCNC2 (centres undefined)	-8%
O=C1c2ccccc2NC(c2ccc(-c3ccc(C(F)(F)F)cc3)o2)N1O (centres undefined)	10µM*	CHIKV nsP2 cell=21µM*;CHIKV NSP2 FL=149%;Furin counterscr=-8%;NS23 peptide cs=11%;Papain counter=-14%;nsP2pro confirm=35%;HCV NS3 counter=i
CCNC(=O)C1OC(n2cnc3c(N)nc(NCCc4ccc(CCC(=O)O)cc4)nc32)C(O)C1O (centres undefined)	-10%
CCOC(=O)c1c(NC(=O)c2nc(SCC)ncc2Cl)sc(C(C)=O)c1C	-5%
O=C(CSc1ncc(CO)n1Cc1ccccc1)Nc1ccc(C(F)(F)F)cc1	1%
CCC1CCCCN1C(=O)Cn1c(=O)cc(C(F)(F)F)c2c(C)nn(C)c21 (centres undefined)	-25%
CCC(Cc1ccccc1)NC(=O)Cn1nc(C)n2c(cc3occc32)c1=O (centres undefined)	-14%
O=C(NCCCc1ccccc1)C1CCN(c2nc(-c3ccc(Br)cc3)cs2)CC1	i
CS(=O)(=O)c1cccc(CNc2nc(Nc3ccc4c(c3)CCC(=O)N4)ncc2C(F)(F)F)c1	0%
CCOC(=O)c1cnc2ccc(OCC)cc2c1N1CCN(c2ccccc2F)CC1	-11%
C=CC1(C)CC(O)C2(CCC3C(C)(C(=O)O)CCCC3(C)C2=O)C1 (centres undefined)	-9%
CCn1cc(S(=O)(=O)N2CCCC2Cc2noc(-c3ccccc3)n2)cn1 (centres undefined)	1%
CCOC(=O)[C@H]1O[C@H]1C(=O)N[C@@H](CC(C)C)C(=O)NCCC(C)C	7.1µM*
NCCc1c[nH]c2ccccc12	-22%
CCCCn1c(=O)n(Cc2ccccc2F)c(=O)c2[nH]c(Cc3ccc(NC(C)=O)cc3)nc21	-12%
C[C@H]1O[C@@H](O[C@H]2CC[C@@]3(C)[C@@H](CC[C@]4(C)[C@@H]3C=C[C@]35OC[C@@]6(CCC(C)(C)C[C@H]63)[C@H](O)C[C@]54C)[C@]2(C)CO)[C@H](O)[C@@H](O[C@@H]2O[C@H](CO)[C@@H](O)[C@H](O)[C@H]2O)[C@H]1O	-16%
CC(=O)NCC(=O)N1CCC(c2cc(-c3ccc(F)cc3)n[nH]2)CC1	i
COC[C@H]1OC(=O)c2coc3c2[C@@]1(C)C1=C(C3=O)C2CCC(=O)[C@@]2(C)C[C@H]1OC(C)=O (some centres undefined)	9.9µM*	CHIKV nsP2 cell=-1%;CHIKV NSP2 FL=-11%;Furin counterscr=-6%;NS23 peptide cs=-17%;Papain counter=-7%;nsP2pro confirm=-25%;HCV NS3 counter=i
C=C(C(=O)O)C1CC2=C(C)C(=O)CC2C(C)CC1O (centres undefined)	4.4µM*	CHIKV nsP2 cell=?;CHIKV NSP2 FL=?;Furin counterscr=-5%;NS23 peptide cs=?;Papain counter=-3%;nsP2pro confirm=?;HCV NS3 counter=i
COC(=O)N[C@H](C(=O)N1CCC[C@H]1c1ncc(-c2ccc3c(c2)O[C@@H](c2ccccc2)n2c-3cc3cc(-c4cnc([C@@H]5CCCN5C(=O)[C@@H](NC(=O)OC)C(C)C)[nH]4)ccc32)[nH]1)C(C)C	0%
CCN1CCN(c2cc3c(cc2F)c(=O)c(C(=O)O)cn3C2CC2)CC1	8%
O=C(NCc1ccnc2[nH]ccc12)c1cncc(Br)c1	-24%[39.2 µM]
O=C(NCc1nnc2n1C(C(=O)NCc1ccc(F)cc1)CC2)Nc1cccnc1 (centres undefined)	-19%
SMILES	nsP2pro primary	others
C[C@H]1CNCCCN1S(=O)(=O)c1cccc2cncc(F)c12	-5%
COc1ccc(Cl)cc1NC(=O)c1ncn(-c2ccccc2)n1	-3%
C[C@@H]1CN(S(=O)(=O)c2c(F)cccc2F)CCN1S(=O)(=O)c1ccc2c(c1)OCCO2	-6%
CC(O)c1ccc(-c2ccc3ncnc(NCCc4cnc[nH]4)c3c2)o1 (centres undefined)	i
COc1cc(OC)cc(-c2nnc3n2N=C(c2c(OC)cccc2OC)CS3)c1	i
COCCNC(=O)C1CCC(=O)N1C1CCNCC1 (centres undefined)	3%
CN1CCN(C2=Nc3ccccc3Nc3ccc(Cl)cc32)CC1	2%
O=C(NCc1ccccc1)c1cnc2n1CCN(Cc1ccccc1)CC2	i
O=C(c1ccsc1)N1CCc2c(nc3cc[nH]n3c2=O)C1	-22%
C=C1C(=O)O[C@@H]2C[C@@H](C)[C@]34C[C@]5(C(=O)O[C@H]6CC(C)=C([C@H](C)CCCO)[C@H](OC(=O)C(C)CC)[C@H]65)[C@@H](C(C)=C3C[C@@H]12)[C@H]4OC(C)=O (some centres undefined)	13%[10 µM]
COc1nc(-c2ccc3c(c2)OCO3)n(-c2ccc(NC(=O)CSc3ccccc3)cc2)n1	9%
COc1ccc(NC(=O)N2C[C@@H]3C[C@H](C2)c2c(NC(=O)CSC)ccc(=O)n2C3)cc1	-2%
O=C1CCCCC(C(=O)N2CCCCC2)N1 (centres undefined)	1%
O=C(O)Cc1ccc(O)c(O)c1	?	CHIKV nsP2 cell=-3%;CHIKV NSP2 FL=-23%;Furin counterscr=-5%;NS23 peptide cs=?;Papain counter=-7%;nsP2pro confirm=9µM*;HCV NS3 counter=8.2µM*
C#CCN(Cc1ccco1)Cc1cnc(S(C)(=O)=O)n1CCCc1ccccc1	-28%
CC(C)(O)C1OC1C1=CC(=O)C2(C)OC2C1O (centres undefined)	9.9µM*	CHIKV nsP2 cell=-6%;CHIKV NSP2 FL=4.6µM*;Furin counterscr=-4%;NS23 peptide cs=?;Papain counter=10µM*;nsP2pro confirm=5µM*;HCV NS3 counter=?

Screening data as filed in PubChem.
